RGS16-Gao – modulators of RGS16 binding to Galphao, primary screen, biochemical, human proteins, multiplexed bead flow cytometry. bead-based flow cytometry RGS16-Galphao binding, fluorescence; actives lie on both sides. binding response (% of control), % at 10 µM. 0.38% of 220,000 active. AID 1441, 2008;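 note: Galphao activated by GDP with aluminum fluoride before binding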
RGS7-Gao reg – RGS7-Galphao binding modulators, primary screen, biochemical, multiplexed bead flow cytometry; actives lie on both sides; binding response (% of control), % at 10 µM; 0.35% of 220,000 active; in the data active = binding response below about 49% or above about 150%; inconclusive = no clear call, values can overlap the other calls; inactive = in between;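 note: fluorescent Galphao held in activated GDP-AlF4 state binding bead-coupled RGS7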
Target sequence (P09471 whole entry, looked up): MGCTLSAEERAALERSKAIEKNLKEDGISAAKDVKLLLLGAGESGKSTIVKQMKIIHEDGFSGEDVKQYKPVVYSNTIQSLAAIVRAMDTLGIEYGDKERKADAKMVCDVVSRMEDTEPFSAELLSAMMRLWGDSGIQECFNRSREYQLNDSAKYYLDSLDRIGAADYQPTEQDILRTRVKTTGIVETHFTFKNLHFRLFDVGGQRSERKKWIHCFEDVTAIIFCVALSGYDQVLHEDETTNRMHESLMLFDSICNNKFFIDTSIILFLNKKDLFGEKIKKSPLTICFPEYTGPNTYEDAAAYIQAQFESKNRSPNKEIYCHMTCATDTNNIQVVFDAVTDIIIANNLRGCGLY
RGS4-Gao reg – modulators of RGS4 binding to Galphao, primary screen, biochemical, multiplexed bead flow cytometry. Guanine nucleotide-binding protein G(o) subunit alpha (Homo sapiens), P09471. actives lie on both sides. binding response (% of control), % at 10 µM. 0.33% of 220,000 active; in the data active = binding response below about 49% or above about 150%; inactive = in between;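 note: fluorescent Galphao activated with aluminum fluoride binding bead-coupled RGS4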
GSH fluor – compound fluorescence on glutathione beads, profiling panel, artefact control, biophysical, 488/530 nm, flow cytometry; GSH beads flow cytometry, compound fluorescence 488/530 nm; stronger effect = higher value; fluorescence (KMESF) at 10 µM; 0.25% of 190,000 active; in the data active = fluorescence above about 89;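 note: glutathione beads carrying GST-tagged Bcl family fusion proteins plus one bare bead set; values are compound well signal with DMSO vehicle wells as background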
RGS8-Gao – RGS8-Galphao binding modulators, primary screen, biochemical, multiplexed bead flow cytometry | response (percent of control binding), % at 10 µM | 0.34% of 220,000 active | actives lie on both sides | Guanine nucleotide-binding protein G(o) subunit alpha (Homo sapiens), P09471; in the data active = response below about 60% or above about 140%; inactive = in between;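 note: Galphao activated as the GDP aluminium fluoride complex binding bead-coupled RGS8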
Avidin bead fluor – green autofluorescence of compounds with avidin beads – biophysical, 488/530 nm, flow cytometry, artefact control, profiling panel. compound fluorescence 488/530 nm; stronger effect = higher value. fluorescence (KMESF) at 10 µM. 0.38% of 220,000 active; in the data active = fluorescence above about 47
RGS4-Gao HTS – modulators of RGS–Galpha-o binding, primary screen, biochemical, multiplexed beads, flow cytometry, RGS4/7/8/16/19; shares compounds with RGS16-Gao; multiplexed bead flow cytometry; RGS4–Galpha-o binding response, % at 10 µM; 99% of 1,600 active;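 note: fluorescently labeled Galpha-o bound to GDP with aluminium fluoride binding biotinylated RGS beads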
Avidin counter – disruption of biotin probe capture by avidin, counter-screen for RGS protein interaction modulators, biochemical, flow cytometry, bead-based; shares compounds with RGS16-Gao; streptavidin beads, fluorescein-biotin binding; inhibition, % at 10 µM; 1,700 tested, under 10 active;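 active = inhibition above 50%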;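 note: median green fluorescence of gated singlet beads compared with DMSO control wells; 0% = DMSO wells and 100% = complete loss of bead fluorescence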
RGS8-Gao confirm – RGS8-Galphao binding modulators, confirmation, biochemical, multiplexed bead flow cytometry, single concentration; shares compounds with RGS16-Gao; bead-based flow cytometry RGS8-Galphao binding, fluorescence; actives lie on both sides; binding response (% of control), % at 10 µM; 3% of 1,700 active; in the data active = binding response below about 72% or above about 130%; inactive = in between;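 note: Galphao activated as GDP AlF4 complex before binding bead RGS8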
RGS7-Gao single – RGS7-Galphao binding modulators, confirmation, biochemical, multiplexed bead flow cytometry, single concentration; shares compounds with RGS16-Gao; bead-based flow cytometry RGS7-Galphao binding; actives lie on both sides; response (percent of control binding), % at 10 µM; 7.8% of 1,700 active; AID 1837, 2009; in the data active = response below about 75% or above about 130%; inactive = in between;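 note: fluorescent Galphao activated with GDP and aluminum fluoride binding bead-coupled RGS7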
RGS16-Gao single – modulators of RGS16-Galphao protein binding, confirmation, biochemical, single concentration, multiplexed bead flow cytometry. bead-based flow cytometry; actives lie on both sides. response (% of control binding), % at 10 µM. shares compounds with RGS16-Gao. 4% of 1,700 active; in the data active = response below about 74% or above about 130%; inactive = in between;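 note: Galphao activated as the GDP aluminium fluoride complex binding bead-coupled RGS16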
RGS4-Gao confirm – modulators of RGS4-Galphao protein binding, confirmation, biochemical, single concentration, multiplexed bead flow cytometry. shares compounds with RGS16-Gao. actives lie on both sides. binding response (% of control), % at 10 µM. 4% of 1,700 active. AID 1840, 2009; in the data active = binding response below about 74% or above about 130%; inactive = in between
RGS19-Gao single – regulators of RGS19-Galphao binding, confirmation, biochemical, single point, multiplexed bead flow cytometry. shares compounds with RGS16-Gao. bead-based flow cytometry RGS19-Galphao binding; actives lie on both sides. response (percent of control binding), % at 10 µM. 5% of 1,700 active. AID 1841, 2009; in the data active = response below about 50% or above about 160%; inactive = in between;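 note: 100% = no compound control and 0% = blank background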
Target sequence (P09471 whole entry, looked up): as above
Target sequence (P49795 whole entry, looked up): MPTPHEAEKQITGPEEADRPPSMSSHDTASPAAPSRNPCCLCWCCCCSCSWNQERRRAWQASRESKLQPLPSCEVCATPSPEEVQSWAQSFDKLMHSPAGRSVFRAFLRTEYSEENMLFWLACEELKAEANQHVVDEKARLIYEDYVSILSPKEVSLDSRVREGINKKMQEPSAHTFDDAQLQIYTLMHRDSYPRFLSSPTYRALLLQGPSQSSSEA
* = called active by the depositor; ? = inconclusive; · = no result shown; [ ] = dose if it differs, or a comment. Only some compounds are listed: those with a hit (about 1.2% of all), similar ones and a draw of the others. Unless noted, the rule behind the calls is not given here.

SMILES	RGS16-Gao	RGS7-Gao reg	RGS4-Gao reg	GSH fluor	RGS8-Gao	Avidin bead fluor	Avidin counter	RGS8-Gao confirm	RGS7-Gao single	RGS16-Gao single	RGS4-Gao confirm	RGS19-Gao single	others
COc1ccc2c(CC(=O)OCC(=O)c3ccc(F)cc3)coc2c1	105.2	180.8*[activator]	112.5	29	98.5	102*	-1.1	102.0	102.5	102.2	104.8	120.8	RGS4-Gao HTS=112.5*
Cc1[nH]n(-c2ccccc2)c(=S)c1C=Nc1cccc([N+](=O)[O-])c1	19.0*	106.8	94.9	9	68.6	7	-0.2	54.3*	83.9	5.9*	86.3	9.1*	RGS4-Gao HTS=94.9*
COC(=O)CCC(=O)Nc1sc(C)c(C)c1C(N)=O	·	·	·	44	·	·	0.0	82.1	72.6*	69.7*	69.4*	44.1*
COc1ccc(-n2c(C)cc(-c3csc(N)n3)c2C)cc1	0.5*	-0.7*	12.9*	8	12.7*	-5	-1.5	98.1	100.0	99.0	100.4	107.3
CC1CC(C)CN(C(=O)/C=C/c2ccc([N+](=O)[O-])s2)C1 (stereo not drawn)	11.3*	14.7*	17.9*	15	14.5*	·	-1.7	96.0	46.6*	81.7	58.2*	80.5
CC(C)NC(=O)c1ccc(C2SCC(=O)N2Cc2ccccc2)cc1 (stereo not drawn)	346.4*[activator]	254.3*[activator]	266.7*[activator]	21	89.9	185*	-0.7	87.7	75.3*	84.2	82.4	71.1
Cc1nc(N2CCOCC2)nc(OCCN2CCOCC2)c1[N+](=O)[O-]	100.5	100.2	98.6	10	102.3	25	·	·	·	·	·	·
COc1ccc(CNc2nc3ccccc3n2C)c(O)c1	101.7	?	97.7	·	102.9	8	·	·	·	·	·	·
O=C(NCc1ccccc1)C1CCN(S(=O)(=O)N2CCOCC2)CC1	100.8	99.7	97.5	4	98.5	18	·	·	·	·	·	·
CC1(C)CC(OC(=O)c2ccccc2)CC(C)(C)N1	101.7	102.1	100.2	9	101.3	18	·	·	·	·	·	·
CCC(C)NS(=O)(=O)c1ccc(OCC(=O)NCc2ccccn2)cc1 (stereo not drawn)	107.1	109.8	103.7	14	102.3	16	·	·	·	·	·	·
NN1C(=O)/C(=C\c2ccco2)SC1=S	101.0	?	100.8	·	101.0	6	·	·	·	·	·	·
CCCCN(C(=O)CSc1nnc(Nc2ccccc2)s1)c1c(N)n(CCC)c(=O)[nH]c1=O	109.4	103.0	102.4	8	104.7	25	·	·	·	·	·	·
CC(CCc1ccccc1)NC(=O)C1CCN(S(=O)(=O)N2CCOCC2)CC1 (stereo not drawn)	165.1	166.9*[activator]	180.1*[activator]	24	159.8*[activator]	11	1.8	100.8	97.3	99.8	100.4	98.7
COc1ccc2occ(C(=O)c3ccccc3)c2c1	97.9	?	100.1	13	98.7	11	·	·	·	·	·	·
O=C1CNC(=S)N1CCOc1ccccc1	99.3	?	95.0	·	98.8	7	·	·	·	·	·	·
CCCC(=O)OC(C(=O)Nc1cc(C(F)(F)F)ccc1Cl)c1ccccc1 (stereo not drawn)	241.4*[activator]	107.3	106.6	8	122.3	15	-0.5	103.6	102.6	101.4	101.8	97.2	RGS4-Gao HTS=106.6*
COc1ccc(N2CCN(C(CNC(=O)OCc3ccccc3)c3ccco3)CC2)cc1 (stereo not drawn)	188.7*[activator]	106.1	104.2	17	124.5	13	2.7	102.6	98.7	101.4	100.2	97.9	RGS4-Gao HTS=104.2*
c1ccc(SSc2ccccc2)cc1	-4.9*	104.7	100.4	17	64.4	3	·	·	·	·	·	·	RGS4-Gao HTS=100.4*
CCc1ccc2c(c1)c(N=NC1=NC(=O)CS1)c(O)n2C	100.8	105.9	107.1	10	104.4	22	·	·	·	·	·	·
COc1ccc(CSc2nnc(SCc3ccc([N+](=O)[O-])cc3)s2)cc1	101.9	98.3	100.3	26	101.8	6	·	·	·	·	·	·
O=C(O)CCCC(=O)N1CCC(C(O)(c2ccccc2)c2ccccc2)CC1	106.8	94.8	102.2	18	93.1	8	-1.3	102.5	96.3	99.6	98.9	100.8
COc1ccc(Br)cc1S(=O)(=O)NCCCN1CCOCC1	111.9	102.4	101.8	15	103.0	15	·	·	·	·	·	·
NC(=O)Nc1ccc(C(=O)OCC(=O)NC2CCCCC2)cc1	102.7	105.2	105.5	8	103.5	26	·	·	·	·	·	·
Cc1nccnc1Sc1ccccc1	99.7	?	101.9	·	101.2	6	·	·	·	·	·	·
Fc1ccc(-c2csc(N3CCOCC3)n2)cc1	101.2	?	105.8	·	102.2	8	·	·	·	·	·	·
COC(=O)c1c(C)nn(-c2ccc(F)c(Cl)c2)c1-c1cc(C)on1	98.0	?	94.2	·	98.7	5	·	·	·	·	·	·
O=C(NCc1ccccc1)c1cnsn1	6.7*	9.6*	24.2*	13	12.6*	1	-0.9	103.4	102.0	102.1	102.5	92.8
O=C(Nc1ccccn1)NC1CCCCC1	·	·	198.9*[activator]	32	·	·	0.1	100.8	101.5	101.5	103.5	111.0
CCOC(=O)C1(CCOc2ccccc2)CCN(Cc2ccc3nonc3c2)CC1	101.4	101.8	104.7	9	100.9	8	·	·	·	·	·	·

Screening results: PubChem BioAssay, NMMLSC
